# Bioassay records from PubChem.
# HIF-2a inh = blocks HIF-2a reporter activity. 360,000 compounds, 0.72% hits. inhibition, % at 18.8 µM. 786-0 RCC cells HIF-2a reporter, luciferase luminescence, overnight;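 active = inhibition of the luminescence signal of 40% or more relative to plate controls, in a single-dose primary screen at 18.75 µM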
# CF NFkB inh = inhibitors of cystic fibrosis induced NF-kB | KKLEB NF-kB-GFP reporter, PAF-induced, GFP fluorescence overnight | AID 588850 | 360,000 compounds, 0.86% hits | inhibition, % at 5 µM;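 active = at least 50% inhibition at 5 µM, scaled per plate between neutral and stimulator controls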;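 also: PAF is a Pseudomonas aeruginosa culture filtrate used as stimulus; plate controls were PAF-stimulated DMSO wells for no effect and unstimulated DMSO wells for full effect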
# Peg3 promoter = Peg3 promoter activity inhibition. HeLa PEG-Prom luciferase reporter, luminescence, overnight. inhibition, % at 20 µM. 360,000 compounds, 1.7% hits;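 active = inhibition of at least 50% at 20 µM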
# MITF TRPM1 inh = reduces MITF-dependent TRPM1 promoter luciferase signal. AID 488899. inhibition, % at 12.5 µM. SK-MEL-5 TRPM1 promoter luciferase, 24 h. 330,000 compounds, 0.83% hits;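 active = mean inhibition across replicates of 60% or more, whatever share of single replicates reaches that level; inconclusive = some that reach 60%, reason not given; inactive = mean inhibition across replicates below 60%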
# KKLEB cytotox = reduces viability of KKLEB cystic fibrosis airway cells | KKLEB CF airway cells viability, ATPlite luminescence, overnight; hits give low values; cells stimulated with P. aeruginosa culture filtrate | activity change (cytotoxicity), % at 5 µM | 360,000 compounds, 0.36% hits | AID 602141;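 active = corrected activity change at or below -50% at 5 µM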
# Shn3 3UTR inh = Schnurri-3 reporter inhibition in Clone20 osteoblasts; Clone20 osteoblast Shn3 3'UTR firefly luciferase, 24 h; inhibition, % at 12.5 µM; 360,000 compounds, 0.52% hits;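 active = mean inhibition of at least 75% with every replicate also reaching 75%; inconclusive = mean inhibition at least 75% but some replicate below; inactive = mean inhibition below 75%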;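 also: 0% = median of neutral control wells and 100% = pilot-screen positive control compound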
# * = called active by the depositor; ? = inconclusive; / = no result shown. Most compounds without a hit are left out; they make up all but 2.7% or so of the library.
SMILES,HIF-2a inh,CF NFkB inh,Peg3 promoter,MITF TRPM1 inh,KKLEB cytotox,Shn3 3UTR inh
CCOC(=O)c1cncn1[C@@H](C)c1ccccc1,10,-17,1,-2,5,-10
Cc1ccc(N=C(N(C)C)P(=O)(N(C)C)N(C)C)cc1,11,7,-5,-8,1,-5
Cc1cc(C)c(N=Cc2c(O)[nH]c(=O)[nH]c2=O)c(C)c1,8,14,51*,32,-14,-27
C=CCn1c(O)c(C(CC)=Nc2ccc(N(C)C)cc2)c(=O)[nH]c1=O,1,8,6,9,-10,21
CCOc1cccc(=NC2CCCCC2)c2c(C)n(C)c(C)c12,0,-39,30,/,-4,77
NC(Cc1ccc(Cl)cc1)c1csc(Nc2ccccn2)n1 (centres undefined),-27,24,73*,/,-15,-8
CC(=O)Nc1ccccc1C(=O)C(=O)Nc1cccc(C(=O)N2CCC3(CC2)OCCO3)c1,13,17,23,1,2,-5
CCCN1CCC(NC2CCC(O)CC2)CC1 (centres undefined),-1,-5,-8,2,-5,1
CCn1c(O)c(C=Nc2ccc(N3CCOCC3)cc2)c(=O)n(CC)c1=S,24,57*,-16,7,-22,8
O=c1[nH]c2ccccc2n1C1CCN(C(c2ccccc2OC(F)(F)F)c2nnnn2-c2ccc3c(c2)OCCO3)CC1 (centres undefined),-44,83*,89*,/,-86*,-1
Cc1[nH]c2ccc(OC(F)(F)F)cc2c1CCNCc1ccc(Cl)cc1,17,15,111*,-5,-13,15
COc1cccc(C2(O)CCN(CC(=O)Nc3nc(C)cs3)CC2)c1,6,12,1,7,-6,-10
C[N+](C)(C)CC1CCCC(C[N+](C)(C)C)C1=O (centres undefined),17,6,83*,-4,-5,-16
Cn1cccc1CN1CCN(C(=O)COc2ccccc2)CC1,19,3,-1,-15,6,-20
CCOC(=O)[C@]12Cc3cc(Cl)ccc3[C@H]1N(C)C(=O)c1ccccc12,18,/,/,/,/,/
C#C[C@]1(O)CCC2C3C(CC[C@@]21C)[C@@]1(C)CC[C@@H](O)CC1=C[C@H]3O (some centres undefined),9,5,2,-2,14,8
CN(CCc1ccccc1)Cc1c[nH]c2ccccc12,12,-31,69*,16,-3,36
Cn1nc(-c2ccc(OCC(=O)N3CCN(Cc4ccccc4)CC3)cc2)c2ccccc2c1=O,10,-5,37,10,0,89*
CCC(C)C(NC(=O)CCCNC(=O)CCC(=O)OC1O[C@H]2OC3(C)CC[C@H]4[C@H](C)CCC(C1C)C24OO3)C(=O)O (some centres undefined),-2,7,47,43,6,87*
O=c1[nH]c(=O)n(Cc2ccccc2Cl)c(O)c1C=Nc1ccc(F)cc1,19,9,18,-28,-5,-2
CCC(c1nnnn1-c1ccc(OC)cc1)N1CCC(n2c(=O)[nH]c3ccccc32)CC1 (centres undefined),4,-2,23,/,8,9
COC(=O)C1=C(c2ccc(OC(F)(F)F)cc2)C[C@@H]2CC[C@H]1N2C(=O)NC1CCCCC1,15,13,12,7,-4,28
COC1CCC(OC2CC(C3(C)CCC4(CC(O)C(C)C(C(C)/C=C(\C)C(=O)C(C)CC(C)C(=O)O)O4)O3)OC3(OC(C4OC(O)(CO)C(C)CC4C)CC3C)C2C)OC1C (centres undefined),74*,82*,98*,84*,-75*,79
COC(=O)C1=C(c2ccc(C(C)=O)cc2)C[C@@H]2CC[C@H]1N2C(=O)NC(C)C,6,-10,-1,-8,0,-75
ClCCN(CCCl)c1ccc(-n2cnc3c(Cl)ncnc32)cc1,36,30,104*,84*,-3,20
SMILES,HIF-2a inh,CF NFkB inh,Peg3 promoter,MITF TRPM1 inh,KKLEB cytotox,Shn3 3UTR inh
O=c1c2ccccc2nc(-c2ccccc2Cl)n1-c1cccc(O)c1,5,13,18,/,-9,17
OC(Cn1c2ccccc2c2ccccc21)C[n+]1cccc2ccccc21 (centres undefined),14,11,59*,-21,-14,18
COc1cc(C2(C#N)CCN(C)CC2)cc(OC)c1OC,14,2,5,11,-2,-21
Fc1ccc(C(OCCN2CCN(CCCc3ccccc3)CC2)c2ccc(F)cc2)cc1,-7,21,67*,42,-25,87*
O=[N+]([O-])/C=C/c1c(Cl)cccc1Cl,-6,57*,92*,111*,-3,77
O=c1[nH]c2ccccc2n1C1CCN(C(CCc2ccccc2)c2nnnn2C2CCCC2)CC1 (centres undefined),-99,84*,87*,/,-96*,48
CC(C)C(NC(=O)C(C(C)C)N(C)C)C(=O)N(C)C(C(=O)N1CCCC1C(=O)N1CCCC1C(=O)NCc1ccccc1)C(C)C (centres undefined),31,64*,-3,65*,-42,-15
C=C1[C@H]2CC[C@H]3[C@]4(C)C[C@H](O[C@@H]5OC(CO)[C@@H](OSOOO)[C@H](OS(=O)(=O)O)[C@H]5OC(=O)CC(C)C)C[C@@H](C(=O)O)[C@H]4CC[C@]3(C2)[C@H]1O (some centres undefined),1,1,13,-10,13,10
Nc1ncn[nH]1,9,7,13,-4,8,17
CN1C2CCC1/C(=C/c1ccccn1)C(=O)/C2=C\c1ccccn1,88*,99*,99*,97*,-91*,93*
COC(=O)C1=C(c2ccc3ccccc3c2)C[C@@H]2CC[C@H]1N2C(=O)N1CCC(C)CC1,9,16,8,14,-12,34
C=C(C=O)CC1CC(O)[C@]2(C)OC3CC4OC5C[C@]6(C)O[C@]7(C)CCC8OC9C[C@]%10(C)OC%11C(C)=CC(=O)OC%11CC%10OC9C[C@@H](C)C8OC7CC6O[C@]5(C)CC5OC5C4OC3CC2O1 (some centres undefined),94*,91*,100*,96*,-70*,59
COC(=O)C[C@]1(C(=O)OC)CN(C#N)N(c2ccc(Cl)cc2)C12c1ccccc1-c1ccccc12,85*,88*,103*,96*,-96*,97*
CC(=NNC(=S)N1CC2CCC(CC2)C1)c1nccs1,-251,67*,-31,57,-26,93*
